Experimental data from PubChem BioAssay (NCI).
Compounds without any hit were thinned out: in the full panel of roughly 83,000, 20% have a hit.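 Cells were grown in 96-well plates and exposed to the test compound at a single concentration for 48 hours; results are reported as percent growth, with values below 10 considered active.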 A number with no mark means an inactive call. Calls of active or inactive are those of the source.

Assays:
Experiment in all cases: NCI-60 one-dose screen, 48 h (100 = growth as untreated, 0 = no growth, -100 = all killed)
Settings in all cases: 10 µM unless noted
DU-145 prostate = test system: DU-145 prostate
K-562 leukemia = test system: K-562 leukemia
MALME-3M melanoma = test system: MALME-3M melanoma
MDA-MB-231 breast = test system: MDA-MB-231 breast
RXF 393 renal = test system: RXF 393 renal
SF-268 CNS = test system: SF-268 CNS
SF-295 CNS = test system: SF-295 CNS
SF-539 CNS = test system: SF-539 CNS
UACC-257 melanoma = test system: UACC-257 melanoma
M14 melanoma = test system: M14 melanoma
HCT-15 colon = test system: HCT-15 colon
HT29 colon = test system: HT29 colon
SNB-75 CNS = test system: SNB-75 CNS
SNB-19 CNS = test system: SNB-19 CNS
U251 CNS = test system: U251 CNS
PC-3 prostate = test system: PC-3 prostate
SK-MEL-5 melanoma = test system: SK-MEL-5 melanoma
UACC-62 melanoma = test system: UACC-62 melanoma
LOX IMVI melanoma = test system: LOX IMVI melanoma
SK-MEL-28 melanoma = test system: SK-MEL-28 melanoma

Compound | growth (DU-145 prostate) [%] | growth (K-562 leukemia) | growth (MALME-3M melanoma) | growth (MDA-MB-231 breast) | growth (RXF 393 renal) | growth (SF-268 CNS) [%] | growth (SF-295 CNS) | growth (SF-539 CNS) | growth (UACC-257 melanoma) | growth (M14 melanoma) | growth (HCT-15 colon) | growth (HT29 colon) | growth (SNB-75 CNS) | growth (SNB-19 CNS) [%] | growth (U251 CNS) | growth (PC-3 prostate) | growth (SK-MEL-5 melanoma) | growth (UACC-62 melanoma) | growth (LOX IMVI melanoma) | growth (SK-MEL-28 melanoma) [%]
O=C(NNC(=O)c1nc2cc(F)ccc2n2cccc12)c1cnccn1 | 44.5 | 18.2% | 37.7% | 37.4% | 66.4% | 34.8 | 21.6% | 29.6% | 53.6% | 23.4% | 24.3% | 31.2% | 77.1% | 33 | 20.3% | 43.7% | 42.7% | 19.6% | 26.7% | –
COc1ccc(/C=C/C(=O)c2ccc(NC(=O)CSc3nc4c([nH]3)c(=O)n(C)c(=O)n4C)cc2)cc1OC | 97.4 | 79.3% | 95.9% | 84.4% | 87.5% | 83 | 92.6% | 80.1% | 87.4% | 92.5% | 89% | 103% | 82.3% | 62.5 | 49.6% | 94.6% | 92% | 81.4% | 78.3% | –
Cc1ccc2nc(-c3ccc(C(=O)NNC(=S)Nc4ccccc4)cc3)[nH]c2c1 | 102 | 62.5% | 94.5% | 99.6% | 91.1% | 99.7 | 90% | 99.4% | 102% | 88.6% | 87.1% | 92.5% | 99.9% | 97.8 | 103% | 85% | 94.2% | 98.9% | 87.1% | –
FC(F)(F)Oc1cccc(-c2cnc3ccc(-c4ccncc4)nn23)c1 | 22.2 | 31.6% | 39.2% | 32.9% | -29.6% (active) | 18.9 | 17.4% | -2.61% (active) | 48.6% | 26.8% | 8.36% (active) | 14.7% | 41.6% | 23.5 | 18.7% | 15.5% | 22.6% | -0.898% (active) | 9.23% (active) | –
Nc1nc(N)c(N=Nc2ccccc2)c(-c2ccccc2)n1 | 76.8 | 77.1% | 77.4% | 49.9% | 24.9% | 58 | 54.2% | 47.4% | 90.8% | 84.5% | 58.6% | 51.1% | -0.588% (active) | 69.5 | 72.4% | 35.8% | 46.9% | 41.4% | 42.6% | –
Cc1cccc(-c2nc(Nc3ccc4ncsc4c3)c3ccccc3n2)n1 | 90.6 | 28.5% | 102% | 101% | 78.8% | 98 | 88.7% | 98.1% | 81.4% | 64% | 70.7% | 43.1% | 105% | 102 | 77% | 14.7% | 42.4% | 80.8% | 93.2% | 98.2
CN(Cc1ccccc1)c1nc(Cl)c(C2CC(c3ccccc3)=NN2c2ccccc2)s1 (centres undefined) | 102 | 79.9% | 90.3% | 101% | 101% | 86.6 | 101% | 98.9% | 93% | 96.6% | 94.2% | 80.8% | 82.3% | 100 | 90.2% | 83.2% | 98.8% | 88.8% | 88.4% | 98.2
Cc1c(Cl)cccc1C(=O)Nc1nc2c(s1)CN(C(=O)c1ccc(C(F)(F)F)cc1)CC2 | 15.7 | 10.3% | 44.6% | 34.4% | 21.9% | 38.4 | 25.1% | -24.5% (active) | 63.7% | 10.2% | 15% | 1.63% (active) | 6.65% (active) | 34.6 | 17.7% | 7.45% (active) | 8.01% (active) | 37.6% | 20.2% | –
CCN1C(=O)N(CC)C2C1NN=c1s/c(=C3\C(=O)N(CC(C)C)c4ccccc43)c(=O)n12 (centres undefined) | 10.4 | 10.5% | 59.6% | 12.3% | 21.9% | 54.9 | 6.8% (active) | -23.5% (active) | 65.5% | 18.8% | 12.5% | 2.25% (active) | 14.9% | 28 | 12.1% | 27.7% | 14.9% | 27.7% | 24.7% | 51
CN(C)CCCC1(c2ccc(F)cc2)OCc2cc(-c3ccc4cc[nH]c4c3)ccc21 (centres undefined) | 35.7 | -20.1% (active) | 11% | 16% | 45.8% | 54 | 74.5% | 67.8% | 79.1% | -56.8% (active) | 25.8% | 4.73% (active) | 33.8% | 69.2 | 17.5% | 43.5% | 56.6% | 56.9% | -83.4% (active) | –
Cc1nc2c(=O)nc3s/c(=C\c4ccco4)c(=O)n3c2nc1C | 103 | 102% | 82.1% | 93.8% | 112% | 100 | 91.2% | 90.3% | 96.1% | 93.7% | 106% | 100% | 85.4% | 96.8 | 93.5% | 97.6% | 104% | 92.4% | 90.2% | –
O=C(CSc1nnc(-c2cc(-c3ccccc3)nc3ccccc23)n1-c1ccccc1)Nc1ccc(C(=O)/C=C/c2ccc(Cl)cc2)cc1 | 94.6 | 65.8% | 99.5% | 78.5% | 103% | 94.4 | 97.9% | 96.7% | 103% | 92.6% | 73.5% | 76.2% | 97.3% | 101 | 93.9% | 81% | 91.4% | 67.9% | 94.3% | –
CC1=C2[C@@H](CC1)[C@]1(C)O[C@@](c3ccccc3)(C[C@H]1OC(=O)CO)[C@H]2OC(=O)/C=C/c1ccccc1 | 97.8 | 70.6% | 88.6% | 91.4% | 36.2% | 33.1 | 91% | 111% | 103% | 96.8% | 92.6% | 87.2% | -50.7% (active) | 96.1 | 88.4% | 63.2% | 88.9% | 79% | 82.1% | –
COc1cc2c(c(OC)c1OC)C(=O)CC(c1cccc(NC(=O)c3ccc(C#N)cc3)c1)O2 (centres undefined) | 83.6 | 48.6% | 83.7% | 79.9% | 97.3% | 86.5 | 77.9% | 92.7% | 72.3% | 64.4% | 75.7% | 84.9% | 74.9% | 92 | 80.5% | 53% | 43.2% | 33.9% | 65.7% | 90.6
Cc1ccc(Cl)cc1NC(=O)c1sc2nc3c(cc2c1N)C(=O)CCC3 | 77.4 | 33.6% | 81.1% | 80% | 42.1% | 74.9 | 4.01% (active) | 47.7% | 44.9% | 62.9% | 45.9% | 28.8% | 48% | 68.1 | 59.1% | 55.8% | 27% | 53.1% | 68.1% | 67
NC(=O)c1c(NC(=O)c2cccc(C(F)(F)F)c2)sc2c1CCC(=O)C2 | 29.2 | -2.81% (active) | -41% (active) | -45.5% (active) | -5.44% (active) | 19 | -12.9% (active) | -78.1% (active) | -6.24% (active) | -54% (active) | -21.2% (active) | 3.32% (active) | -75.9% (active) | 11.6 | 7.56% (active) | -29.8% (active) | -56.3% (active) | -45.4% (active) | 5.08% (active) | –
